# Inconclusive results are not listed. A call without a number means that no potency is given here. A number with no mark means an inactive call. The source made the active and inactive calls. Calls follow the shape of the dose curve; as a rule, active = well fitted curve in the direction sought with a large enough effect; inconclusive = small, poorly fitted or top-dose-only effect, or another doubt; inactive = no such curve, though single readings can be large; an effect the other way counts as inactive or inconclusive.
# Assays:
# [1] = system: C33A; assay: Primary qHTS to identify gynecologic anti-cancer compounds using libraries of approved drugs and bioactive compounds (AID 1345084); conditions: Gynecologic cancer cell panel viability, ATPlite luminescence, 48 h; series mostly up to 57.5 µM; also: nearly all actives have a fitted effect of over 55% in size
# Procedure, shortened: (§1)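 Cytotoxicity screen measuring ATP content by luciferase luminescence. Each compound is applied at five concentrations for 48 h at 37 C with 5% CO2.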
# [2] = system: CASKI; assay: as above; conditions: Gynecologic cancer cell panel viability, ATPlite luminescence, 48 h; series mostly up to 57.5 µM
# Procedure, shortened: as §1
# [3] = system: Es-2; assay: as above; conditions: Gynecologic cancer cell panel viability, ATPlite luminescence, 48 h; series mostly up to 57.5 µM
# Procedure, shortened: as §1
# [4] = system: HeLa; assay: as above; conditions: Gynecologic cancer cell panel viability, ATPlite luminescence, 48 h; series mostly up to 57.5 µM
# Procedure, shortened: as §1
# [5] = system: Hek293T; assay: as above; conditions: Gynecologic cancer cell panel viability, ATPlite luminescence, 48 h, control line for the selectivity index; series mostly up to 57.5 µM
# Procedure, shortened: as §1
# [6] = system: JEG-3; assay: as above; conditions: Gynecologic cancer cell panel viability, ATPlite luminescence, 48 h; series mostly up to 57.5 µM
# Procedure, shortened: as §1
# [7] = system: OV90; assay: as above; conditions: Gynecologic cancer cell panel viability, ATPlite luminescence, 48 h; series mostly up to 57.5 µM
# Procedure, shortened: as §1
# [8] = system: PA-1; assay: as above; conditions: Gynecologic cancer cell panel viability, ATPlite luminescence, 48 h; series mostly up to 57.5 µM
# Procedure, shortened: as §1
# [9] = system: Tov-21-G; assay: as above; conditions: Gynecologic cancer cell panel viability, ATPlite luminescence, 48 h; series mostly up to 57.5 µM
# Procedure, shortened: as §1
# [10] = system: Tov112D; assay: as above; conditions: Gynecologic cancer cell panel viability, ATPlite luminescence, 48 h; series mostly up to 57.5 µM
# Procedure, shortened: as §1
# [11] = system: SKOV3; assay: as above; conditions: Gynecologic cancer cell panel viability, ATPlite luminescence, 48 h; series mostly up to 57.5 µM
# Procedure, shortened: as §1
# [12] = qHTS assay to identify inhibitors of the type 1 interferon - major histocompatibility complex class I in skeletal muscle: Counter screen cell viability and HiBit confirmation (AID 1347412); conditions: iHSKM muscle cells + IFN-b, HiBiT or CellTiter-Glo, 24 h; for activity change, negative = inhibition: at 45.9 µM (top of the series); as to all read-outs here: nearly all actives have a fitted effect of over 60% in size
# Procedure, shortened: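 After 24 h with human IFN-beta (4 ng/ml) and compound titrations (top 46 uM final, 1:3, 12 points), HLA-B HiBit myoblasts were lysed for either Nano-Glo HiBiT luminescence or CellTiter Glo viability on paired plates.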
# Potency is read from the fitted curve at half-maximal effect.
compound,measurement,setting,value
Cc1cc(C)c(CNC(=O)c2cc(-c3ccc(CN4CCOCC4)cc3)cc3c2cnn3C2CCCC2)c(=O)[nH]1,Potency,[1],inactive
same,Potency,[2],inactive
same,Potency,[3],inactive
same,Potency,[4],inactive
same,Potency,[5],inactive
same,Potency,[6],inactive
same,Potency,[7],inactive
same,Potency,[8],inactive
same,Potency,[9],inactive
same,Potency,[10],inactive
Cc1ccc(S(=O)(=O)n2ccc(-c3c(-c4ccc(Cl)cc4)noc3C)n2)cc1,Potency,[1],8.91 µM (active)
same,Potency,[2],inactive
same,Potency,[3],inactive
same,Potency,[4],inactive
same,Potency,[5],inactive
same,Potency,[7],inactive
same,Potency,[8],inactive
CCOC(=O)C(CCc1ccccc1)NC(C)C(=O)N1C(=O)N(C)CC1C(=O)O (configuration not stated),Potency,[1],inactive
same,Potency,[2],inactive
same,Potency,[3],inactive
same,Potency,[4],inactive
same,Potency,[5],inactive
same,Potency,[6],inactive
same,Potency,[7],inactive
same,Potency,[11],inactive
same,Potency,[9],inactive
same,Potency,[10],inactive
COc1c(Nc2ncc(Cl)c(N[C@H]3[C@@H](C(N)=O)[C@@H]4C=C[C@H]3C4)n2)ccc2c1CC[C@@H](N1CCOCC1)CC2,Potency,[1],inactive
same,Potency,[2],inactive
same,Potency,[3],inactive
same,Potency,[4],inactive
same,Potency,[5],inactive
same,Potency,[6],inactive
same,Potency,[7],inactive
same,Potency,[8],inactive
same,Potency,[9],inactive
same,Potency,[10],inactive
C[C@@H]1O[C@@H](O[C@H]2[C@H](O[C@H]3CC[C@@]4(C)C(CC[C@]5(C)C4CC=C4[C@@H]6CC(C)(C)CC[C@]6(C(=O)O[C@@H]6OC[C@H](O)[C@H](O)[C@H]6O[C@@H]6O[C@@H](C)[C@H](O[C@@H]7O[C@H](CO)[C@@H](O)[C@H](O)[C@H]7O)[C@H](O)[C@H]6O)[C@H](O)C[C@]45C)C3(C)C)O[C@H](CO)[C@@H](O[C@@H]3OC[C@@H](O)[C@H](O)[C@H]3O)[C@@H]2O)[C@H](O)[C@H](O)[C@H]1O (some centres not stated),"activity change, negative = cytotoxicity",[1],-7.19% [at 6.55 µM]
same,"activity change, negative = cytotoxicity",[2],6.32% [at 6.55 µM]
same,"activity change, negative = cytotoxicity",[3],0.0947% [at 6.55 µM]
same,"activity change, negative = cytotoxicity",[4],-17.4% [at 6.55 µM]
same,"activity change, negative = cytotoxicity",[5],6.66% [at 6.55 µM]
same,"activity change, negative = cytotoxicity",[6],5.72% [at 6.55 µM]
same,"activity change, negative = cytotoxicity",[7],11.1% [at 6.55 µM]
same,"activity change, negative = cytotoxicity",[8],4.23% [at 6.55 µM]
same,"activity change, negative = cytotoxicity",[11],-6.09% [at 6.55 µM]
same,"activity change, negative = cytotoxicity",[9],2.71% [at 6.55 µM]
same,"activity change, negative = cytotoxicity",[10],-23.4% [at 6.55 µM]
Cc1ccc([N+](=O)[O-])cc1S(=O)(=O)N(C)/N=C/c1cnc2ccc(Br)cn12,Potency,[1],0.316 µM (active)
same,Potency,[2],0.316 µM (active)
same,Potency,[3],0.398 µM (active)
same,Potency,[4],0.316 µM (active)
same,Potency,[5],0.316 µM (active)
same,Potency,[8],0.199 µM (active)
same,Potency,[10],0.355 µM (active)
same,Potency,[12]; HiBiT,0.0497 µM (active)
same,"activity change, negative = inhibition",[12]; Viability,-5.21%
C=CC1(C)CC(OC(=O)/C(C)=C\COC(C)=O)C(C(=C)C(=O)O)C(O)C1C(=C)CO (configuration not stated),Potency,[1],inactive
same,Potency,[2],inactive
same,Potency,[3],inactive
same,Potency,[4],inactive
same,Potency,[5],inactive
same,Potency,[6],inactive
same,Potency,[7],inactive
same,Potency,[8],inactive
same,Potency,[9],inactive
same,Potency,[10],inactive
CN1CCN(C(=O)c2ccc3cc(CCNc4ncnc5ccc(C#N)cc45)ccc3c2)CC1,Potency,[1],inactive
same,Potency,[2],inactive
same,Potency,[3],inactive
same,Potency,[4],inactive
same,Potency,[5],inactive
same,Potency,[9],inactive
same,Potency,[10],inactive
same,"activity change, negative = inhibition",[12]; Viability,5.79%
O=C(/C=C/c1cccc(S(=O)(=O)Nc2ccccc2)c1)NO,Potency,[1],11.2 µM (active)
same,Potency,[2],8.91 µM (active)
same,Potency,[3],5.01 µM (active)
same,Potency,[4],4.47 µM (active)
same,Potency,[6],4.47 µM (active)
same,Potency,[7],3.98 µM (active)
same,Potency,[8],1.26 µM (active)
same,Potency,[11],11.2 µM (active)
same,Potency,[10],3.98 µM (active)
same,Potency,[12]; HiBiT,3.13 µM (active)
same,"activity change, negative = inhibition",[12]; Viability,-9.07%
C=C[C@]1(C)C[C@H](O)[C@@H]2[C@H](OC(=O)[C@@H]2C)C1/C(C)=C/O[C@@H]1O[C@H](CO)[C@@H](O)[C@H](O)[C@H]1O (some centres not stated),Potency,[1],inactive
same,Potency,[2],inactive
same,Potency,[3],inactive
same,Potency,[4],inactive
same,Potency,[5],inactive
same,Potency,[6],inactive
same,Potency,[7],inactive
same,Potency,[11],inactive
same,Potency,[9],inactive
same,Potency,[10],inactive
Cc1cc(NC(=O)Nc2ccc(F)c(F)c2)n(-c2ccccc2)n1,Potency,[1],inactive
same,Potency,[2],inactive
same,Potency,[3],inactive
same,Potency,[4],inactive
same,Potency,[5],inactive
same,Potency,[6],inactive
same,Potency,[7],inactive
same,Potency,[8],inactive
same,Potency,[9],inactive
same,Potency,[10],inactive
C=C1CN(Cc2ccc(C(=O)Nc3ccccc3N)cc2)C(=O)c2ccccc21,Potency,[1],2.82 µM (active)
same,Potency,[2],4.47 µM (active)
same,Potency,[3],5.01 µM (active)
same,Potency,[4],3.55 µM (active)
same,Potency,[5],2.24 µM (active)
same,Potency,[6],5.62 µM (active)
same,Potency,[7],6.31 µM (active)
same,Potency,[8],2.24 µM (active)
same,Potency,[11],1.41 µM (active)
same,Potency,[10],3.98 µM (active)
CCN1CCN(Cc2ccc(NC(=O)c3ccc(C)c(/C=C/c4cnc5[nH]ccc5c4OC)c3)cc2C(F)(F)F)CC1,Potency,[1],14.1 µM (active)
same,Potency,[2],12.6 µM (active)
same,Potency,[3],10 µM (active)
same,Potency,[4],15.8 µM (active)
same,Potency,[6],inactive
same,Potency,[7],17.8 µM (active)
same,Potency,[8],5.62 µM (active)
same,Potency,[11],8.91 µM (active)
same,Potency,[9],2.51 µM (active)
same,Potency,[12]; HiBiT,6.25 µM (active)
same,Potency,[12]; Viability,14 µM (active)
C/C=C/C1=CC2=C(CO1)C(=O)C(C)(O)C(OC(=O)c1c(C)cc(OC)cc1O)C2 (configuration not stated),Potency,[1],inactive
same,Potency,[2],inactive
same,Potency,[3],inactive
same,Potency,[4],inactive
same,Potency,[5],inactive
same,Potency,[6],inactive
same,Potency,[7],inactive
same,Potency,[8],inactive
same,Potency,[9],inactive
same,Potency,[10],inactive

# Source: PubChem BioAssay (NCATS)
